Measurements published in PubChem BioAssay AID1572 (National Center for Advancing Translational Sciences (NCATS), 2009).
Records with an inconclusive call do not appear. Values without a mark were called inactive. Active and inactive are the calls of the source. The call rests on the fitted dose curve; in most records, active means well fitted curve in either direction with a large enough effect; inconclusive means small, poorly fitted or top-dose-only effect; inactive means flat fitted curve, though single readings scatter.

Test: Total Fluorescence Confirmation Counterscreen for Inhibitors of the Interaction of Thyroid Hormone Receptor and Steroid Receptor Coregulator 2
Details: Texas Red total fluorescence, TRbeta/SRC2 FP artifact counterscreen; series mostly up to 92.2 µM; total fluorescence change, both ways: at the top concentration
Description: NIH Molecular Libraries Probe Production Network [MLPCN] NIH Chemical Genomics Center [NCGC] MLPCN Grant: DK058080 Assay Provider: R. Kip Guy, St. Jude Children's Research Hospital NCGC Assay Overview: Thyroid receptor (TR) regulates many homeostatic processes including basal metabolism, cardiovascular function, body weight, and lipid trafficking. TR modulators are potential therapeutics for obesity and hyperlipidemias but current thyroid analogs have undesirable side effects, particularly cardiac stimulation. To identify inhibitors that specifically prevent the interaction of TR with the steroid receptor coregulator 2 (SRC2), a fluorescence polarization assay was screened. This assay detects interaction of the ligand-binding domain of human TRbeta with a Texas Red labeled SRC2 peptide, corresponding to a 20 amino acid region of the nuclear receptor interaction domain (Arnold et al., 2006). Total fluorescence (555 nm excitation and 632 nm emission) was measured to identify potential fluorescent and light absorbing compounds. Such compounds may be artifacts that interfere with the fluorescence polarization assay. This assay is a confirmation assay for AID 1479. Arnold, L. A.; Estebanez-Perpina, E.; Togashi, M.; Shelat, A.; Ocasio, C. A.; McReynolds, A. C.; Nguyen, P.; Baxter, J. D.; Fletterick, R. J.; Webb, P.; Guy, R. K. A high-throughput screening method to identify small molecule inhibitors of thyroid hormone receptor coactivator binding. Sci STKE 2006, p 13.
NCGC Assay Protocol Summary: For screening, 5 uL/well 0.6 uM TRbeta and 20 nM SRC2 Texas Red in protein buffer (20mM Tris hydrochloride, 100mM NaCl, 10% glycerol, 1mM EDTA, 0.01% NP-40, 1mM DTT, 1uM T3 and 5% DMSO) was dispensed into black solid 1536-well plates (Grenier) using a solenoid-based dispenser. Following transfer of 23 nL compound or DMSO vehicle by a pin tool, the plates were centrifuged 15 s at 1000 RPM and incubated 5 hr at ambient temperature. The plates were read by an Envision (Perkin Elmer) to detect fluorescence polarization of SRC2 Texas Red (555 nm excitation and 632 nm emission). Data were normalized to unbound (all components except TRbeta) and bound SRC2 Texas Red controls. Total fluorescence (TF) was calculated as follows: TF = S + 2P where S and P are fluorescence readings in the parallel and perpendicular channels, respectively. In this assay, we provide % activity data for each concentration as well as potencies for the active compounds.

Row | SMILES | total fluorescence change, both ways | outcome
1 | CCn1nc(-c2cccs2)nc2c(=O)n(C)c(=O)nc1-2 | -0.774% | 
2 | COP(=S)(OC)Oc1ccc([N+](=O)[O-])cc1 | 8.92% [at 184 µM] | 
3 | CN1CC[C@@]2(C)c3cc(O)ccc3N(C)C2O1 (stereo partly specified) | 1.51% [at 184 µM] | 
4 | CCCCCn1c(N)c(C(=O)NCc2cccs2)c2nc3ccccc3nc21 | 6.05% | 
5 | O=C(O)CC1OCC=C2CN3CCC45C6=CC(=O)C(=O)C([N+](=O)[O-])=C6NC4C1C2CC35 (stereo unspecified) |  | inactive
6 | Cc1[nH]n(-c2ccccc2)c(=O)c1C(c1ccc([N+](=O)[O-])cc1)c1c(C)[nH]n(-c2ccccc2)c1=O | -23.2% | 
